# Results taken from PubChem BioAssay (NCI).
# Several values for one entry are separate records, joined by “and”; a condition that tells them apart may be missing. Equal entries are not always repeated. The panel holds about 83,000 compounds, 20% with a hit somewhere; the sample as a whole holds those more often.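 A percent growth of 40 corresponds to 60% growth inhibition; 0 means no net growth; -100 means all cells died. Active threshold: below 10.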 Activity calls are given as the source filed them.
# Test system: MDA-MB-468 breast
# Assay: NCI-60 one-dose screen, 48 h (100 = growth as untreated, 0 = no growth, -100 = all killed)
# Settings: 10 µM unless noted
row,Structure (SMILES),growth
1,CCOC(=O)[C@@H](Cc1ccccc1)NC(=O)c1[nH]c2ccc(Cl)cc2c(=O)c1C,78% (inactive)
2,COc1ccc(-c2ccc3cc(C(=O)Nc4ccc(O)c(C(=O)/C=C/c5cc(OC)c(OC)c(OC)c5)c4)ccc3c2)cc1,82.2% (inactive)
3,O=C1c2c(c3c4cccc(F)c4[nH]c3c3ccc4ccccc4c23)C(=O)N1O,54.3% (inactive)
4,CCOC(=O)c1c(C)nc2c(c1N)/C(=C/c1ccc(OC)cc1)C(=O)N2Cc1ccccc1,66.7% (inactive)
5,Cc1ccc(-n2c(-c3cc4c([nH]c5ccccc54)c(-c4cccc(O)c4)n3)n[nH]c2=S)cc1,-32.3% (active)
6,O=C(C=P(c1ccccc1)(c1ccccc1)c1ccccc1)c1ccc(Br)cc1,92% (inactive)
7,Fc1ccc(-c2nnc(-c3c(-c4ccc(F)cc4)nc4ncccn34)o2)cc1,88.7% (inactive)
8,Cc1cc2ccccc2nc1-c1ccccc1F,105% (inactive)
9,Oc1ccc(O)c(-[n+]2ccccc2)c1,91.8% (inactive)
10,COCCCNC(=O)c1nnn2c1nc(N)c1cc(Cl)ccc12,88.6% (inactive)
11,CC(C)(C)CC(C)(C)Nc1c(-c2c(O)c3ccccc3oc2=O)nc2sccn12,86.6% (inactive)
12,Cc1nn(-c2ccccc2)c2nc(CCl)[nH]c(=O)c12,26.6% (inactive)
13,Cc1ccc(C(=O)c2ccc(CC(=O)N=Nc3c(O)[nH]c4ccc(OC(F)(F)F)cc34)n2C)cc1,108% (inactive)
14,CCOC(=O)CC[C@H](NC(=O)c1ccc(N(C)Cc2cnc3nc(N)nc(N)c3n2)c2ccccc12)C(=O)OCC,27.1% (inactive)
15,CC(C)(C)NC(=O)C(OC(=O)C1CCc2cc(F)ccc2O1)c1ccccc1Cl (centres undefined),105% (inactive)
16,COc1ccc(N2CCN(C(=O)c3sc4nc(C)c(Br)c(C)c4c3N)CC2)cc1,109% (inactive)
17,COc1ccc(/C(=N/O)c2cc(OC)c(OC)c(OC)c2)c(OC)c1N,27.8% (inactive)
18,COc1ccc(N=Nc2cc(OC)c(OC)c(OC)c2)cc1,80.9% (inactive)
19,O=c1[nH]c(-c2cccc(F)c2)cc2cc(F)ccc12,33.2% (inactive)
20,COc1ccc2c(c1)C1(C(=O)N2)C(C#N)=C(c2ccccc2)Nc2c1c(-c1ccccc1)nn2-c1ccccc1 (centres undefined),76.5% (inactive)

row,Structure (SMILES),growth
1,COC(=O)C1C2CC3c4[nH]c5cc(OC)ccc5c4CCN3CC2CC(OC2CCCCO2)C1OC (centres undefined),95.5% (inactive)
2,Cc1nc2cnc(N)c(C#Cc3cncc(C(=O)Nc4ccc(Cl)c(C(F)(F)F)c4)c3)c2nc1C,72.6% (inactive)
3,C[C@H]1[C@H](C)CC[C@]2(C(=O)OCCOCCOCC[P+](c3ccccc3)(c3ccccc3)c3ccccc3)CC[C@]3(C)C(=CC[C@@H]4[C@@]5(C)CC[C@H](OC(=O)C(Cl)Cl)C(C)(C)[C@@H]5CC[C@]43C)[C@H]12,-21.5% (active)
4,Nc1ncc(C#Cc2cncc(NC(=O)c3cccc(C(F)(F)F)c3)c2)c2cccnc12,92.5% (inactive)
5,COc1cc(/C=N\NC(=O)CN2CCN(c3cc4c(cc3F)c(=O)c(C(=O)N/N=C/c3ccc(O)c(OC)c3)cn4C3CC3)CC2)ccc1O,-37.8% (active)
6,Cc1cc(C)c(N)c(Br)c1,104% (inactive) and 107% (inactive)
7,COC(=O)c1c2c(c(C)[n+]([O-])c1C)C(=O)C=C(NCc1ccc(F)c(Cl)c1)C2=O,-70.5% (active)
8,O=C1C2=C(Nc3cc([N+](=O)[O-])ccc3N2)OC1c1c2ccccc2cc2ccccc12 (centres undefined),37.3% (inactive)
9,O=C(Nc1cc(Cl)cc(Cl)c1)Nc1ccc2oc(=O)ccc2c1,15.7% (inactive)
10,Cc1ccc(NC2CC(=O)N(c3c(C)cc(C)cc3C)C2=O)c(C)c1 (centres undefined),114% (inactive)
11,COc1cc(-c2ccc3c(c2)NC(=O)/C3=C\c2ccc[nH]2)ccc1O,16.6% (inactive)
12,CCCCN(Cc1ccc(C(=O)NO)cc1)C(=O)Nc1ccc(OCCCCCCCCCn2cc(CCCCC(=O)N[C@H](C(=O)N3C[C@H](O)C[C@H]3C(=O)NCc3ccc(-c4scnc4C)cc3)C(C)(C)C)nn2)cc1,0.0949% (active)
13,Cc1c(C(=O)Nc2ccccc2F)sc2c(=O)[nH]cnc12,106% (inactive)
14,COCCn1cc(-c2csc(-c3c[nH]c4ccc(Br)cc34)n2)c2cccnc21,0.403% (active)
15,Oc1nc(NCc2ccccc2)sc1/C=C1\C=Nc2ncccc21,58.4% (inactive)
16,CC1(C)CC[C@]23CC[C@]4(C)[C@H](CC[C@@H]5[C@@]6(C)CC[C@H](NCO)C(C)(C)[C@@H]6CC[C@]54C)[C@H]2[C@H]1OC3,-56.6% (active)
17,Cc1cccc(NC(c2cc3cccc4ccc5cccc2c5c43)c2nnnn2C(C)(C)C)c1C (centres undefined),-10.3% (active)
18,C=C1C(=O)O[C@H]2[C@H]1CC/C(CNC(=O)/C=C/c1cc(OC)c(OC)c(OC)c1)=C\CC[C@@]1(C)O[C@@H]21,-57.6% (active)
19,C[C@]12CCc3c(ccc4cc(O)ccc34)[C@@H]1CC[C@H]2O,81.3% (inactive)
